# Assay results taken from the supplement of paper PMC8975748.
# Structures can show the parent of a compound that is named as a salt. ± gives the standard deviation of the averaged measurements.
# Columns and labels:
# [1] = test system: Saccharomyces cerevisiae BY4741 SeMeCo community; assay: z-score of prototroph abundance vs DMSO median; higher = larger share of this subpopulation than in DMSO controls; conditions: 10 µM; 24 h; SM minimal medium; subpopulation (auxotrophy): Prototroph
# Procedure, shortened: (§1)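 Scoring was based on each subpopulation's abundance, expressed as a z-score against the vehicle-well median. A Saccharomyces cerevisiae BY4741 community with four plasmids, each restoring one auxotrophy and encoding a distinct fluorescent protein, was pre-grown overnight to OD600 1.0, diluted to 0.3, and added at 70 µl to 384-well plates acoustically predosed with library drugs (10 µM final). It then grew 24 h in minimal SM medium before paraformaldehyde fixation and automated confocal microscopy, with single-auxotroph fluorescent strains setting thresholds and autofluorescence correction.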
# [2] = test system: Saccharomyces cerevisiae BY4741 SeMeCo community; assay: z-score of subpopulation abundance vs DMSO median, subpopulation auxotrophic for M; higher = larger share of this subpopulation than in DMSO controls; conditions: 10 µM; 24 h; SM minimal medium; subpopulation (auxotrophy): M
# Procedure, shortened: as §1
# [3] = test system: Saccharomyces cerevisiae BY4741 SeMeCo community; assay: z-score of subpopulation abundance vs DMSO median, subpopulation auxotrophic for U; higher = larger share of this subpopulation than in DMSO controls; conditions: 10 µM; 24 h; SM minimal medium; subpopulation (auxotrophy): U
# Procedure, shortened: as §1
# [4] = test system: Saccharomyces cerevisiae BY4741 SeMeCo community; assay: z-score of subpopulation abundance vs DMSO median, subpopulation auxotrophic for H; higher = larger share of this subpopulation than in DMSO controls; conditions: 10 µM; 24 h; SM minimal medium; subpopulation (auxotrophy): H
# Procedure, shortened: as §1
# [5] = test system: Saccharomyces cerevisiae BY4741 SeMeCo community; assay: z-score of subpopulation abundance vs DMSO median, subpopulation auxotrophic for LU; higher = larger share of this subpopulation than in DMSO controls; conditions: 10 µM; 24 h; SM minimal medium; subpopulation (auxotrophy): LU
# Procedure, shortened: as §1
# [6] = test system: Saccharomyces cerevisiae BY4741 SeMeCo community; assay: z-score of subpopulation abundance vs DMSO median, subpopulation auxotrophic for LM; higher = larger share of this subpopulation than in DMSO controls; conditions: 10 µM; 24 h; SM minimal medium; subpopulation (auxotrophy): LM
# Procedure, shortened: as §1
# [7] = test system: Saccharomyces cerevisiae BY4741 SeMeCo community; assay: z-score of subpopulation abundance vs DMSO median, subpopulation auxotrophic for HM; higher = larger share of this subpopulation than in DMSO controls; conditions: 10 µM; 24 h; SM minimal medium; subpopulation (auxotrophy): HM
# Procedure, shortened: as §1
# [8] = test system: Saccharomyces cerevisiae BY4741 SeMeCo community; assay: z-score of subpopulation abundance vs DMSO median, subpopulation auxotrophic for HU; higher = larger share of this subpopulation than in DMSO controls; conditions: 10 µM; 24 h; SM minimal medium; subpopulation (auxotrophy): HU
# Procedure, shortened: as §1
# [9] = test system: Saccharomyces cerevisiae BY4741 SeMeCo community; assay: z-score of subpopulation abundance vs DMSO median, subpopulation auxotrophic for UM; higher = larger share of this subpopulation than in DMSO controls; conditions: 10 µM; 24 h; SM minimal medium; subpopulation (auxotrophy): UM
# Procedure, shortened: as §1
# [10] = test system: Saccharomyces cerevisiae BY4741 SeMeCo community; assay: z-score of subpopulation abundance vs DMSO median, subpopulation auxotrophic for HL; higher = larger share of this subpopulation than in DMSO controls; conditions: 10 µM; 24 h; SM minimal medium; subpopulation (auxotrophy): HL
# Procedure, shortened: as §1
# [11] = test system: Saccharomyces cerevisiae BY4741 SeMeCo community; assay: z-score of subpopulation abundance vs DMSO median, subpopulation auxotrophic for HLU; higher = larger share of this subpopulation than in DMSO controls; conditions: 10 µM; 24 h; SM minimal medium; subpopulation (auxotrophy): HLU
# Procedure, shortened: as §1
# [12] = test system: Saccharomyces cerevisiae BY4741 SeMeCo community; assay: z-score of subpopulation abundance vs DMSO median, subpopulation auxotrophic for HLM; higher = larger share of this subpopulation than in DMSO controls; conditions: 10 µM; 24 h; SM minimal medium; subpopulation (auxotrophy): HLM
# Procedure, shortened: as §1
# [13] = test system: Saccharomyces cerevisiae BY4741 SeMeCo community; assay: z-score of subpopulation abundance vs DMSO median, subpopulation auxotrophic for HUM; higher = larger share of this subpopulation than in DMSO controls; conditions: 10 µM; 24 h; SM minimal medium; subpopulation (auxotrophy): HUM
# Procedure, shortened: as §1
# [14] = test system: Saccharomyces cerevisiae BY4741 SeMeCo community; assay: mean cell size (pixel area) (pixels); higher = larger cells; conditions: 10 µM; 24 h; SM minimal medium
# Procedure, shortened: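 A four-plasmid fluorescent Saccharomyces cerevisiae BY4741 community was tested; each plasmid complements one auxotrophy and carries a fluorescent marker. An overnight preculture at OD600 = 1.0 was diluted to OD600 = 0.3, and 70 µl was added to 384-well plates acoustically predosed with drug (final 10 µM) in SM medium for 24 h. Cells were fixed with paraformaldehyde and imaged by automated confocal microscopy, with analysis in Harmony. Mean cell pixel area per well is averaged over 3 replicates. Same SeMeCo high-content imaging drug screen: Selleck FDA-approved drugs at 10 µM, 24 h in SM medium, 384-well plates, 3 replicates.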
# [15] = test system: Saccharomyces cerevisiae BY4741 SeMeCo community; assay: z-score of subpopulation abundance vs DMSO median, subpopulation auxotrophic for LUM; higher = larger share of this subpopulation than in DMSO controls; conditions: 10 µM; 24 h; SM minimal medium; subpopulation (auxotrophy): LUM
# Procedure, shortened: as §1
# [16] = test system: Saccharomyces cerevisiae BY4741 SeMeCo community; assay: z-score of subpopulation abundance vs DMSO median, subpopulation auxotrophic for HLUM; higher = larger share of this subpopulation than in DMSO controls; conditions: 10 µM; 24 h; SM minimal medium; subpopulation (auxotrophy): HLUM
# Procedure, shortened: as §1
# [17] = test system: Saccharomyces cerevisiae BY4741 SeMeCo community; assay: z-score of subpopulation abundance vs DMSO median, subpopulation auxotrophic for L; higher = larger share of this subpopulation than in DMSO controls; conditions: 10 µM; 24 h; SM minimal medium; subpopulation (auxotrophy): L
# Procedure, shortened: as §1
Structure (SMILES),z-score of prototroph abundance [1],z-score of subpopulation abundance [2],z-score of subpopulation abundance [3],z-score of subpopulation abundance [4],z-score of subpopulation abundance [5],z-score of subpopulation abundance [6],z-score of subpopulation abundance [7],z-score of subpopulation abundance [8],z-score of subpopulation abundance [9],z-score of subpopulation abundance [10],z-score of subpopulation abundance [11],z-score of subpopulation abundance [12],z-score of subpopulation abundance [13],mean cell size [14],z-score of subpopulation abundance [15],z-score of subpopulation abundance [16],z-score of subpopulation abundance [17]
Cc1ccc(Sc2ccccc2N2CCNCC2)c(C)c1,0.66,-0.9,-0.43,-0.02,-0.09,-0.55,-0.62,-0.76,-0.97,-0.11,0.19,-0.35,-0.46,,,,
C[C@H]1COc2c(N3CCN(C)CC3)c(F)cc3c(=O)c(C(=O)O)cn1c23 [Levofloxacin],1.06,0,-0.46,,-0.77,,-0.49,,,-0.59,-0.56,-1.03,-0.88,12.4 ± 0.19,-1.11,-0.96,
COc1ccnc(C[S+]([O-])c2nc3cc(-n4cccc4)ccc3[nH]2)c1C (stereo not drawn) [Ilaprazole],-0.51,-0.98,-1.42,,0,0.85,0.96,-0.45,-1.96,3.84,0.92,1.1,,12.6 ± 0.45,-0.52,0.68,
Cc1ncc([N+](=O)[O-])n1C [Dimetridazole],0.38,-0.26,-0.07,0.05,-0.31,-0.99,-0.42,,-0.37,-0.32,-0.59,0.46,0.28,12.5 ± 0.19,-1.1,0.31,
OCCOCCN1CCN(C2=Nc3ccccc3Sc3ccccc32)CC1 [Quetiapine Fumarate],-0.49,0.24,-0.17,,,0.32,0.13,-0.61,0.49,-0.06,0.76,0.55,0.19,12.42 ± 0.12,0.86,0.41,0.37
Clc1ccc2c(N3CCN(CCCN4CCN(c5ccnc6cc(Cl)ccc56)CC4)CC3)ccnc2c1 [Piperaquine phosphate],,1.85,0.1,0.23,-0.13,0.85,1.16,-0.29,0.36,-0.1,0.33,,,12.2 ± 0.16,-0.03,0.31,
COc1ccc2c(c1)c(CC(=O)O)c(C)n2C(=O)c1ccc(Cl)cc1 [Indomethacin],0.27,-0.33,0.52,-0.68,,0.16,-1.04,-0.04,1.08,-0.38,-0.33,-1.07,0.09,12.29 ± 0.12,,-0.35,0.48
O=C1c2cccc3c2[C@H](CCC3)CN1[C@@H]1CN2CCC1CC2 [Palonosetron HCl],,-0.37,,-0.32,,-0.39,-0.69,0.33,0.37,-0.31,-0.05,-0.58,-0.03,11.92 ± 0.064,-0.02,-0.14,-0.13
CCN(CC)CCNC(=O)c1cc(S(C)(=O)=O)ccc1OC [Tiapride Hydrochloride],,0.16,,0.23,,0.55,0.84,0.47,0.43,0.93,0.72,3.15,0.14,12.36 ± 0.12,0.9,2.52,0.96
CCOC(=O)CCC(=O)O[C@H]1[C@H](O[C@@H]2[C@@H](C)[C@H](O[C@H]3C[C@@](C)(OC)[C@@H](O)[C@H](C)O3)[C@@H](C)C(=O)O[C@H](CC)[C@@](C)(O)[C@H](O)[C@@H](C)C(=O)[C@H](C)C[C@@]2(C)O)O[C@H](C)C[C@@H]1N(C)C [Erythromycin Ethylsuccinate],-2.21,1.39,,1.99,,3.22,3.14,0.76,-0.31,,1.44,2.71,1.68,12.4 ± 0.15,2.68,0.83,2.32
COC(=O)C1=C(C)NC(C)=C(C(=O)OC(C)C)C1c1cccc2nonc12 (stereo not drawn) [Isradipine],-0.42,-0.1,0.74,-0.09,,-1.09,-0.24,0.75,1.06,-0.52,0.04,-0.7,0.44,12.49 ± 0.11,-0.39,0.04,-0.22
C[C@@H](NCCCc1cccc(C(F)(F)F)c1)c1cccc2ccccc12 [Cinacalcet HCl],-0.37,0.31,,0.26,,3.33,0.25,-1.71,,1.05,-0.17,0.67,-0.21,12.17 ± 0.037,2.57,1.57,2.8
C#C[C@]1(O)CC[C@H]2[C@@H]3CCC4=CCCC[C@@H]4[C@H]3C(=C)C[C@@]21CC [Desogestrel],0.47,-0.11,-0.38,0.78,0.22,-0.94,-0.05,,-1.41,0.58,0.73,-0.87,,12.3 ± 0.29,-0.72,-0.48,
Cc1ncc([N+](=O)[O-])n1CCO [Metronidazole],0.23,0.32,-0.5,0.44,,0.12,-0.42,-0.14,-0.62,,0.18,-0.7,0.09,12.4 ± 0.12,-0.37,0.08,0.11
